{"source": "PubChem BioAssay AID686979", "about": "(National Center for Advancing Translational Sciences (NCATS), 2013)", "note": "The whole screen tested about 420,000 compounds, of which about 50,000 (12%) were called active. Roughly 26% stayed inconclusive and do not appear here. The call rests on the fitted dose curve; in most records, active means well fitted inhibition curve with a large enough effect; inconclusive means small, poorly fitted or top-dose-only effect; inactive means flat fitted curve, though single readings scatter. The sample as a whole holds a higher share of actives than the screen did. On the % scale 0 is the no-effect control and ±100 the full control effect; potency means the concentration at half of the fitted maximal effect."}
{"assay": "qHTS for Inhibitors of human tyrosyl-DNA phosphodiesterase 1 (TDP1): qHTS in cells in presence of CPT; further: nearly all actives have a fitted effect of over 55% in size", "conditions": "chicken DT40 Tdp1-/-;hTDP1 cells + 20 nM CPT, ATP luminescence, 48 h; series mostly up to 46.2 µM; activity change, negative = growth inhibition: at the top concentration", "procedure,_shortened": "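Cell growth measured by CellTiter-Glo luminescence after a minimum 48 h, 37 C compound exposure with 20 nM CPT in Tdp1-knockout DT40 cells stably expressing hTDP1, seeded 400/well; qHTS titration format.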"}
{"smiles": "O=C(Nc1ccc(-c2csc(Nc3cccc(C(F)(F)F)c3)n2)cc1)c1cccc(C(F)(F)F)c1", "Potency": "9.2 µM (active)"}
{"smiles": "Cc1ccc(S(=O)(=O)N(C)C)cc1NC(=O)C1Cc2ccccc2CN1C(=O)c1ccco1", "note": "(stereo not drawn)", "activity change, negative = growth inhibition": "-0.982% (inactive)"}
{"smiles": "CCN(CC)CCNC(=O)CN1N=C(c2ccc(OC)cc2)CCC1=O", "activity change, negative = growth inhibition": "6.9% (inactive)"}
{"smiles": "Cn1c(NCc2cccnc2)nc2cc(-c3ccc(F)cc3)sc2c1=O", "activity change, negative = growth inhibition": "-8.93% (inactive)"}
{"smiles": "CCn1c(C)c(C)c2cc(C(=O)N3CCN(c4cccc(C)c4C)CC3)ccc21", "Potency": "20.6 µM (active)"}
{"smiles": "O=C(CC(NC(=O)c1ccccc1)c1ccccc1)Nc1ccc(F)c(F)c1", "note": "(stereo not drawn)", "activity change, negative = growth inhibition": "-26.2% (inactive)"}
{"smiles": "COc1ccc(S(=O)(=O)N2CCCC2CNC(=O)C(=O)NC2CC2)cc1", "note": "(stereo not drawn)", "activity change, negative = growth inhibition": "7.32% (inactive)"}
{"smiles": "Cc1ccc2[nH]c(C(=O)O)c(NC(=O)c3ccccc3[N+](=O)[O-])c2c1", "activity change, negative = growth inhibition": "9.57% (inactive)"}
{"smiles": "Clc1ccc(Cn2ncc3c(NCc4cccnc4)ncnc32)cc1", "Potency": "20.6 µM (active)"}
{"smiles": "O=C(Cc1ccc(S(=O)(=O)N2CCOCC2)s1)NCCOc1ccccc1F", "activity change, negative = growth inhibition": "-23.9% (inactive)"}
{"smiles": "Cc1ccccc1OCC(=O)N(Cc1cccc(F)c1)C1CCS(=O)(=O)C1", "note": "(stereo not drawn)", "Potency": "inactive"}
{"smiles": "Cc1c(Cl)c([N+](=O)[O-])nn1CC(=O)NCCCN1CCOCC1", "activity change, negative = growth inhibition": "24.4% (inactive)"}
{"smiles": "Cc1cc2c(cc1C)NC1(C[C@H]3CCC(=O)N4CC[C@@H](C1)[C@@H]34)C(=NC(C)(C)CC(C)(C)C)N2", "note": "(stereo partly drawn)", "Potency": "20.6 µM (active)"}
{"smiles": "S=C(c1ccccc1)N1CCCC1", "activity change, negative = growth inhibition": "11.6% (inactive)"}
{"smiles": "COc1cc(NC(=O)c2noc3c2CSc2ccccc2-3)cc(OC)c1OC", "Potency": "9.2 µM (active)"}
{"smiles": "CC(C)[C@@H](C(=O)O)N(Cc1cccc(CN([C@H](C(=O)O)C(C)C)S(C)(=O)=O)c1)S(C)(=O)=O", "activity change, negative = growth inhibition": "-12.6% (inactive)"}
{"smiles": "Oc1ccc(Cl)cc1/C=N/c1nc2ccccc2[nH]1", "activity change, negative = growth inhibition": "-17.6% (inactive)"}
{"smiles": "CCN(C(=O)COC(=O)c1c(C)nn(-c2ccccc2)c1Cl)c1c(N)n(Cc2ccccc2)c(=O)[nH]c1=O", "activity change, negative = growth inhibition": "7.19% (inactive)"}
{"smiles": "CCc1nnc(NC(=O)C2CCN(C(=O)c3ccccc3C)CC2)s1", "activity change, negative = growth inhibition": "2.38% (inactive)"}
{"smiles": "N#CC(Cc1cc2ccccc2n1S(=O)(=O)c1ccccc1)OCc1ccccc1", "note": "(stereo not drawn)", "activity change, negative = growth inhibition": "-17.2% (inactive)"}
{"smiles": "Cc1cccc(C(=O)Nc2ccccc2-c2nnn(CC(=O)Nc3ccc4c(c3)OCCO4)n2)c1", "activity change, negative = growth inhibition": "-23.9% (inactive)"}
{"smiles": "COCCNC(=O)C(c1ccc(C)cc1)N(C(=O)CCC(=O)Nc1ccccn1)c1cccc(C)c1", "note": "(stereo not drawn)", "activity change, negative = growth inhibition": "-11% (inactive)"}
{"smiles": "COc1ccc2cc(-c3nc(Cl)c4c5c(sc4n3)CC(C)CC5)c(=O)oc2c1", "note": "(stereo not drawn)", "activity change, negative = growth inhibition": "3.95% (inactive)"}
{"smiles": "COc1cc(NC(=O)Cn2c(=O)n(Cc3ccco3)c(=O)c3oc4ccccc4c32)cc(OC)c1", "activity change, negative = growth inhibition": "-3.53% (inactive)"}
{"smiles": "COCCNC(=O)c1ccc2nc(Cc3ccc(OC)c(OC)c3)oc2c1", "activity change, negative = growth inhibition": "-0.805% (inactive)"}
{"smiles": "COc1ccc(-c2nc3ccccc3o2)cc1NC(=O)c1cc([N+](=O)[O-])ccc1N1CCOCC1", "activity change, negative = growth inhibition": "1.85% (inactive)"}
{"smiles": "CC(=O)c1c(C)n(-c2ccc(N(C)C)cc2)c2ccc(OCC(N)=O)cc12", "Potency": "18.4 µM (active)"}
{"smiles": "CCOc1ccc(/C=N\\NC(=O)c2c(C)nc3cc(C)ccn23)cc1", "activity change, negative = growth inhibition": "2% (inactive)"}
{"smiles": "CC(C)(C)c1ccc(C(=O)NCc2ccco2)cc1", "activity change, negative = growth inhibition": "-21.9% (inactive)"}
{"smiles": "COc1ccc(S(=O)(=O)N2CCN(C(=O)N(C)C)C2C)cc1", "note": "(stereo not drawn)", "activity change, negative = growth inhibition": "25.4% (inactive)"}
{"smiles": "CC1CCN(C(=O)Cn2nnnc2CN2CCOCC2)CC1", "activity change, negative = growth inhibition": "14.7% (inactive)"}
{"smiles": "N[C@@H](Cc1ccccc1)C(=O)N1CCOCC1", "activity change, negative = growth inhibition": "4.38% (inactive)"}
{"smiles": "CC1CC(C)CN(CCC(=O)Nc2ccc3c(c2)CCC3)C1", "note": "(stereo not drawn)", "activity change, negative = growth inhibition": "-21.1% (inactive)"}
{"smiles": "CCOC(=O)N1CCN(C(=O)c2ccc(S(=O)(=O)Nc3cccc(C(F)(F)F)c3)cc2)CC1", "Potency": "16.4 µM (active)"}
{"smiles": "Cc1ccc(C(CNC(=O)Nc2cccc(C)c2)N2CCN(C)CC2)cc1", "note": "(stereo not drawn)", "activity change, negative = growth inhibition": "-3.68% (inactive)"}
{"smiles": "O=C(N/N=C/c1ccccc1O)/C(=C/c1ccccc1)CCO", "Potency": "3.26 µM (active)"}
{"smiles": "CCCCn1c(=N)c(S(=O)(=O)c2ccccc2)cc2c(=O)n3cccc(C)c3nc21", "activity change, negative = growth inhibition": "0.133% (inactive)"}
{"smiles": "Cn1c(SCC(=O)c2ccccc2)ncc(C(=O)Nc2ccc(F)cc2)c1=O", "activity change, negative = growth inhibition": "-22.7% (inactive)"}
{"smiles": "COc1ccc(NC(=O)N2CCCC(C(=O)Nc3ccccc3OC)C2)cc1", "note": "(stereo not drawn)", "activity change, negative = growth inhibition": "-0.903% (inactive)"}
{"smiles": "COc1ccccc1NC(=O)c1cc(Cl)nc2ccccc12", "activity change, negative = growth inhibition": "6.57% (inactive)"}
{"smiles": "CCOC(OCC)c1ccc(/C=C\\c2nccc(N)n2)cc1", "activity change, negative = growth inhibition": "-14.8% (inactive)"}
{"smiles": "Cc1sc2ncnc(N3CCC(C(=O)Nc4nc5ccc(Cl)cc5s4)CC3)c2c1C", "Potency": "8.2 µM (active)"}
{"smiles": "O=C(CSc1nnc(-c2ccccc2O)o1)NC1CCCCC1", "activity change, negative = growth inhibition": "-22.7% (inactive)"}
{"smiles": "C[C@H](NC(=O)C1CC(=O)N(c2ccc3c(c2)OCCO3)C1)C(=O)N1CCC(C(=O)O)CC1", "note": "(stereo partly drawn)", "activity change, negative = growth inhibition": "-0.349% (inactive)"}
{"smiles": "N#Cc1c(N)nc2c3c(sc(=N)c2c1N)NC(=O)CC3c1ccccc1Cl", "note": "(stereo not drawn)", "activity change, negative = growth inhibition": "-88.9% (inactive)"}
{"smiles": "COC(=O)Cc1nc2c(N)nc(N)nc2[nH]c1=O", "activity change, negative = growth inhibition": "1.28% (inactive)"}
{"smiles": "O=C(NCCC1CCCCN1S(=O)(=O)c1ccc(F)cc1)C(=O)NC1CC1", "note": "(stereo not drawn)", "activity change, negative = growth inhibition": "0.311% (inactive)"}
{"smiles": "CCCCOc1ccc(C(=O)NCC(=O)OCC(=O)N2CCN(S(=O)(=O)c3ccc(C)cc3C)CC2)cc1", "activity change, negative = growth inhibition": "3.37% (inactive)"}
{"smiles": "COc1ccc(-c2nc3c(c(SCC(=O)Nc4ccc(C(=O)O)cc4)n2)Cc2ccccc2O3)cc1", "activity change, negative = growth inhibition": "-18.6% (inactive)"}
{"smiles": "CCN(CC)c1ccc(NC(=O)Cn2nc3c(cc2=O)CCCC3)c(C)c1", "activity change, negative = growth inhibition": "-21.6% (inactive)"}
{"smiles": "CCOC(=O)C1=C(CNC2CCCCC2)NC(=O)NC1c1cc(C)ccc1C", "note": "(stereo not drawn)", "Potency": "25.9 µM (active)"}
{"smiles": "Cc1cc(OCc2cc(C(=O)NCc3cc(C(C)C)no3)no2)cc(C)c1Cl", "activity change, negative = growth inhibition": "-25.7% (inactive)"}
{"smiles": "N#CC1=C(N)Oc2c(sc3ccccc23)C1c1ccco1", "note": "(stereo not drawn)", "Potency": "7.31 µM (active)"}
